Experimental data reported in PubChem BioAssay AID602438 (Sanford-Burnham Center for Chemical Genomics, 2012).
In all, about 360,000 compounds went through this assay and about 3,100 (0.86%) were called active.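 The calls were made as follows: active = inhibition or corrected inhibition above about 18%, plus a signal ratio from 0.5 to 1.5 (limit read from the data, passing the limit was not always enough); inactive = the rest.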 Only a selection was taken, and actives are over-represented in it overall.

The molecules below were run against Neuropilin-1 (Homo sapiens) (UniProt O14786) (assay: modulators of CendR peptide binding to NRP-1, primary screen, biochemical, fluorescence polarization, uHTS (AID 602438)). Conditions: FAM-RPARPAR peptide binding to NRP-1, fluorescence polarization; at 25 µM; stronger effect = higher value.
Chain of Neuropilin-1 (Homo sapiens) (O14786 whole entry, looked up): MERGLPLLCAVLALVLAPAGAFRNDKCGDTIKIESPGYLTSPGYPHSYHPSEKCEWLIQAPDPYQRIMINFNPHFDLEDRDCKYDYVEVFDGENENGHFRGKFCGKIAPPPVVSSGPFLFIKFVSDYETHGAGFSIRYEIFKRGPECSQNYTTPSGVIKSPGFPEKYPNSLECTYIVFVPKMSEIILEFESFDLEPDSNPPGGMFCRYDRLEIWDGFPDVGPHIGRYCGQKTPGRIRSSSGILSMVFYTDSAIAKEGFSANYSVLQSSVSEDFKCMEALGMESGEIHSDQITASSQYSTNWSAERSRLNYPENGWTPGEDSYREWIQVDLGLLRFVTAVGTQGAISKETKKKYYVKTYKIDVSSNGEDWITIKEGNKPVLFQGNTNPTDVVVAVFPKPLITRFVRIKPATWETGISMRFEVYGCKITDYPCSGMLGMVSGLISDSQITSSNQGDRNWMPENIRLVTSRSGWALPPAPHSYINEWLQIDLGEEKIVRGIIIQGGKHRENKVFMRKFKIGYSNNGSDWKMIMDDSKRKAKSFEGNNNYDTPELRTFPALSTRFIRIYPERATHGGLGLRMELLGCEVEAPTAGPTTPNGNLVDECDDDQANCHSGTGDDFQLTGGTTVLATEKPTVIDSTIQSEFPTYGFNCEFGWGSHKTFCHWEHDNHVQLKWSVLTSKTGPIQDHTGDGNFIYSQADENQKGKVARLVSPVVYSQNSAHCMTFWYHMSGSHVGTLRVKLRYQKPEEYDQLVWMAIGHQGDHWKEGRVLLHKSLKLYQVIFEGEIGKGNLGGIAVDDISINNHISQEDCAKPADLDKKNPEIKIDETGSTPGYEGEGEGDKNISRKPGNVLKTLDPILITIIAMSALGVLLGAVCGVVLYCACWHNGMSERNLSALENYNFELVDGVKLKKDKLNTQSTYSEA

inhibition, inactive:
CCOC(=O)c1ccn(S(=O)(=O)c2ccc(C)cc2)c1-c1ccccc1 -9.6%
CC1(C(=O)Nc2ccc3c(c2)OCCO3)CN(S(C)(=O)=O)CC(=O)N1Cc1cccc(F)c1 (stereo unspecified) -4.8%
CCCCn1nnnc1C(c1ccccc1)N1CCN(c2ccccc2OC)CC1 (stereo unspecified) -6.7%
Cc1cc(Nc2ccc(C)c(C)c2)n2ncnc2n1 4.8%
O=C(COC(=O)c1cccnc1Cl)NC12CC3CC(CC(C3)C1)C2 8%
Cc1ccccc1CCN(CC(=O)NC1CCCCC1)C(=O)c1csnn1 -9.2%
CN(C)c1ccc2c(=O)[nH][nH]c(=O)c2c1 11.3%
COc1cccc(N(C(=O)CNC(=O)c2ccco2)C(C(=O)NC2CCCCC2)c2cccnc2)c1 (stereo unspecified) 5.7%
Cc1nc2ccc(C(=O)N(C)CC3CCCN(CCc4ccc(Cl)cc4)C3)cc2[nH]1 (stereo unspecified) 8.8%
CC1=NN(C(=O)c2ccc(Br)cc2)C(O)(c2ccccc2)C1 (stereo unspecified) -3%
COc1ccccc1CCNS(=O)(=O)c1cc2c3c(c1)C(C)C(=O)N3CCC2 (stereo unspecified) -11.3%
CCN(C(=O)COC(=O)c1ccccc1O)c1cccc2ccccc12 6.5%
O=C1C=C(NCCNc2c(F)c(F)c(CO)c(F)c2F)CCC1 -0.5%
CCN(CC(=O)Nc1ccc(OC)cc1)C(=O)c1ccc(=O)n(Cc2ccccc2)n1 4.7%
CCN(CC)C(=O)COc1coc(CN2CCN(Cc3ccccc3)CC2)cc1=O 0.6%
CCOc1ccc(NC(=O)COc2ccc(C(=O)NC3CCCc4ccccc43)cc2OC)cc1 (stereo unspecified) -6.4%
O=[N+]([O-])c1ccc(NC(=S)N2CCN(c3ccccn3)CC2)cc1 5%
CN(C)C(=S)N=c1ssc(=S)n1Cc1ccco1 -2.5%
O=C1OC[C@@H]2CCCN2C(=O)[C@H](CC(=O)N(CCO)Cc2ccccc2)C/C=C\CC[C@@H]1Cc1ccc(F)cc1 4.4%
N#CCCN(CCC#N)c1nnc(-c2ccccc2)s1 0.8%
O=C(Cc1ccccc1Cl)N1CCN(c2ccccn2)CC1 -9.5%
CSc1ccccc1NC(=O)c1cc(Cl)sc1Cl -5.4%
Cc1cc(C(=O)COc2ccccc2[N+](=O)[O-])c(C)n1-c1cccc(S(=O)(=O)N2CCOCC2)c1 -14.8%
CN(Cc1ccccc1)C(=O)C1CCCN(c2ncnc3c2nc2n3CCCCC2)C1 (stereo unspecified) 10%
O=[N+]([O-])c1ccc(N2CCN(c3ccc(O)cc3)CC2)c(Cl)c1 -3.9%
CCN(CC(=O)Nc1cc(Cl)ccc1C)C(=O)Cn1c(=O)cnc2ccccc21 9%
C=CCn1nc(-c2ccccc2)c2c(C)onc2c1=O -1.4%
CCOc1ccc(CCNC(=O)C2=C(C)C(=O)OC23CCC(C)CC3)cc1OCC (stereo unspecified) -1.3%
O=C(O)C1CCCN1C1=NS(=O)(=O)c2ccccc21 (stereo unspecified) 9.6%
Cc1cc(NS(=O)(=O)c2ccc(NC(=O)C(C)Oc3cccc(C)c3C)cc2)nc(C)n1 (stereo unspecified) -7.8%
CC(C)Cc1nc(Nc2ccc(S(=O)(=O)N3CCCC3)cc2)c2nnn(Cc3ccccc3)c2n1 -9.8%
COc1ccc(N2CCN(C(=O)[C@@H](NC(=O)c3cc(OC)cc(OC)c3)C(C)C)CC2)cc1 4%
Cc1coc2c1c(C)cc1oc(=O)c(CC(=O)NCC(=O)N[C@H](C(=O)O)C(C)C)c(C)c12 -3.3%
O=C(NC12CC3CC(CC(C3)C1)C2)N1CCCC(CO)C1 (stereo unspecified) -1.5%
CCOC(=O)C1CCN(C(=O)c2ccccc2N(C)S(=O)(=O)c2ccccc2)CC1 7.6%
Cc1ccc(CC2CC(=O)N(c3ccc4c(c3)OCCO4)C2=O)cc1 (stereo unspecified) 4.8%
NNC(=O)C1CCCn2c1nc1sc3c(c1c2=O)CCCC3 (stereo unspecified) 1.2%
COCn1c(C(O)c2ccccc2)cc2ccccc21 (stereo unspecified) 8.1%
COc1ccc(CN2C(CC(=O)Nc3cccnc3)c3ccc(C(F)(F)F)cc3S2(=O)=O)cc1 (stereo unspecified) 0.3%
COc1ccc(CN(C)C(=O)Cc2c[nH]c3ccccc23)c(OC)c1OC -1.4%
Cc1ccc(S(=O)(=O)N(CC(=O)Nc2cccnc2)c2ccc(Br)cc2)cc1 0.4%
C/C=N/NC(=O)CCCC(=O)N/N=C/C 15%
Cc1ccc(S(=O)(=O)N2CCC(=O)N([C@H](COCc3ccccc3)C(C)C)CC2)cc1 -3.6%
COc1ccccc1NC(=O)COC(=O)CNC(=O)C1CCCCC1 9.6%
CCOc1ccc(S(=O)(=O)NCCC(=O)NCC(C)(C)N2CCOCC2)cc1 -3.6%
CCOC(=O)N1CCN(C(=O)Cc2ccc(-n3c(=S)[nH]c4ccccc4c3=O)cc2)CC1 2.6%
CC(=O)N1c2ccc(S(=O)(=O)N3CCC(C(=O)NC4CCCC(C)C4C)CC3)cc2CC1C (stereo unspecified) 1.3%
Nc1cccc(-c2cncc(N3CCN(Cc4ccccn4)CC3)n2)c1 1.6%
O=C(Cn1ncc2c3ccccc3n(Cc3ccccc3)c2c1=O)NCCCN1CCOCC1 8.8%
O=C(N[C@H]1CC[C@H](CC(=O)N2CCCCC2)O[C@@H]1CO)c1cccc(F)c1 -5%
COc1cccc(/C=N/NC(=O)C(=O)N2CCCC2)c1 -7.9%
COc1ccc(NC(=O)C2C3CCC(O3)C2C(=O)O)cc1OC (stereo unspecified) 4.9%
Cc1ccc(S(=O)(=O)NC2(C(F)(F)F)NC(=O)N(CCc3ccccc3)C2=O)cc1 (stereo unspecified) 11.7%
CCN(CC(=O)Nc1c(F)cccc1F)C(=O)c1ccc(-c2ccccc2)cc1 4.3%
Cc1cc(C)c(S(=O)(=O)N2CCCC2CNC(=O)c2ccc3c(c2)OCO3)c(C)c1 (stereo unspecified) -6.7%
COc1ccc(NC(=O)c2ccccc2CC[N+](=O)[O-])cc1 5.3%
Cc1ccc(OCCNC(=O)CCNS(=O)(=O)c2ccc(Br)cc2)cc1 4.5%
Cc1ccc(C)c(NC(=O)C(c2ccccc2)N2CCN(CC(=O)NC3CC3)CC2)c1 (stereo unspecified) -1.3%
Cc1scc(C(=O)NNC(=S)NCc2ccccc2)c1C 6.1%
Clc1ccc(Cc2nnc(-c3cccs3)o2)cc1 -15.6%
Cc1n[nH]c(C)c1S(=O)(=O)N1CCCC(C(=O)NCC2COc3ccccc3O2)C1 (stereo unspecified) 6.3%
O=C(O)c1ccc(F)c(S(=O)(=O)Nc2ccccc2)c1 -11.7%
CCCNC(=O)c1onc(CSc2ccc(F)cc2)c1C(=O)NC(C)C 5.5%
CC(=O)Nc1ccc(NC(=O)COc2ccccc2C(=O)Nc2cccc(Cl)c2Cl)cc1 4.5%
Cn1c(N)c(C(=O)COC(=O)/C=C/c2cccc(C(F)(F)F)c2)c(=O)n(C)c1=O 4.9%
CCCCCn1nnnc1-c1nc2cc3ccccc3cc2[nH]c1=O 0%
C=CCOc1cccc(CNn2cn[nH]c2=S)c1 -0.4%
COc1cc(C2C(C(=O)c3sc(C)nc3C)=C(O)C(=O)N2CCN(C)C)cc(OC)c1OC (stereo unspecified) 0.6%
N#CCN(C(=O)COC(=O)C1CC2CCCC(C1)C2=O)c1ccccc1 (stereo unspecified) -17.5%
CCCc1cc(=O)oc2c(C)c(OCC(=O)NCc3ccccn3)ccc12 -1%
COCCCNC(=O)c1c(F)c(F)c(F)c(F)c1F 8.4%
Cn1cccc1C1(C(F)(F)F)NCCNC1=O (stereo unspecified) -1.4%

inhibition, active:
CCOC(=O)Cc1ncccc1C(=O)Nc1ccc(OC(F)(F)F)cc1 29.7%
Cc1cc(CNC(=O)C2CCC(=O)N(CCc3ccc(Cl)cc3)C2)no1 (stereo unspecified) 28.7%
Cc1nnc(SC(C)C(=O)Nc2ccc(S(=O)(=O)NC3CCCCC3)cc2)s1 (stereo unspecified) 25.4%
COCCN1C(=O)N[C@@H](CCc2ccccc2)[C@H](C(C)=O)[C@H]1C 23.7%
CC1O[C@H](OC2C(COC3OC(CO)C(O)[C@H](O)C3O)OC(OC3CC[C@]4(C)C(CC[C@@]5(C)[C@@H]4C=C[C@]46OC[C@@]7(CCC(C)(C)C[C@H]74)C(O)C[C@@]56C)C3(C)C)C(O)C2O)C(O)C(O)C1O (stereo partly specified) 23.7%
CCc1cc2c(=O)c(-c3ccon3)c(N)oc2cc1OC 36.1%
CC1C(C)N(C(=O)CCl)c2ccccc2N1C(=O)CCl (stereo unspecified) 27.7%
CCOC(=O)Nc1sc(C(=O)N(C)C)c(C)c1C(=O)OCC 26.1%
COc1ccc(C2CC(c3cccs3)=NN2C(=O)CSc2nncs2)cc1OC (stereo unspecified) 28.8%
Cc1coc2c(O)cc3c(c12)OC1(N2CCCCC2)C(=O)NCCCC31 (stereo unspecified) 26.1%
COc1cc(/C=C/c2ccc(/C=C/c3cc(OC)c(OC)c(OC)c3)cc2)cc(OC)c1OC 20.5%
CC(Oc1cccc(Cl)c1)C(=O)NC1CC(C)(C)NC(C)(C)C1 (stereo unspecified) 24.2%
O=C(c1cccc(F)c1)N1CCN(c2ccc([N+](=O)[O-])c(N3CCCCC3)c2)CC1 44.3%
CCCCn1nnnc1C(c1cc2ccccc2o1)N(C)Cc1ccc(Cl)c(Cl)c1 (stereo unspecified) 26.3%
CCN(C[C@H]1N[C@@](CC)(C(=O)OC)[C@H]2C(=O)N(C)C(=O)[C@@H]12)C(=O)Nc1ccc(F)cc1 33.4%
Cc1ccc(N(C(=O)c2ccc(CN3CCOCC3)o2)C(C(=O)NCCC(C)C)c2cccs2)c(C)c1 (stereo unspecified) 26.1%
Cc1ccc(C(=O)Nc2ccccc2-c2ccccc2)cc1S(=O)(=O)Nc1ccccc1 29.8%
CCN(CC(=O)Nc1c(F)cccc1F)C(=O)c1ccc(-c2ccc(C(C)=O)cc2)o1 45.1%
CC(=O)NNc1cc(=O)c2c(=O)n(C)c(=O)n(C)c2[nH]1 21.9%
